These results are taken from publication PMC5540273 (PLoS ONE, 2017).
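Further: KINOMEscan kinase panel screen.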

The subject of the first experiment is AAK1. Particulars: concentration: 1 μM, replicates: in singlicate; n = 1.
`COc1cc2c(Nc3cccc(NC(=O)c4ccccc4)c3)ncnc2cc1OCCCN1CCOCC1` [GSK223810]: the “%Inh” value was found to be 45%.
Still for that read-out and setting: under `CN1c2ccc(-c3ccc(C(=O)NCCO)cc3)cc2-c2[nH]ncc2S1(=O)=O` stands 54%; under `CC(C)N1CCC(n2cnc(-c3ccc(F)cc3)c2-c2ccnc(N)n2)CC1` [SB-223132], 9%; under `CC(=O)Nc1n[nH]c2ncc(-c3ccccc3)cc12` [SB-548492], 0%.
On to `Cl.c1ccc(Cn2ccc3cc(Nc4ncnc5ccccc45)ccc32)cc1` [GW275568], for which the “%Inh” value worked out at 17%.
On the same count and under the same terms, as for `CNc1nccc(-c2c(-c3ccc(F)cc3)ncn2CCCN2CCOCC2)n1` [SB-222516], the figure is 0%.
Same read-out and setting: as for `C[C@@H]1CCN(C(=O)CO)C[C@@H]1N(C)c1ncnc2[nH]ccc12`, the figure is 8%.
Same read-out and setting: as for `Cn1cc(-c2ccc3c(c2)CCN3C(=O)Cc2cccc(C(F)(F)F)c2)c2c(N)ncnc21` [GSK2606414], the figure is 0%; as for `FC(F)(F)c1ccc(-c2cc(-c3c[nH]nc3-c3ccccn3)ccn2)cc1` [GW599550], 24%.

The next experiment concerns ABL1-nonphosphorylated. Particulars: concentration: 1 μM, replicates: in singlicate; n = 1.
Take `CCC(CC)(CC)n1cnc2c(N)ncnc21` [SKF-97620]: the “%Inh” value turned out to be 27%.
The same measure, in the same setting: under `COc1ccc(NC(=O)Nc2ccc(C)c(-c3ccc(C(=O)Nc4ccncc4)cc3)c2)cc1` [GSK1398475] stands 0%; under `COc1ccc(NC(=O)c2ccc(-c3cc(-c4nnc(C)o4)ccc3C)cc2)cc1` [GW595885], 0%.
With `CC(C)(C)OC(=O)NC1CCCN(c2cc(-c3ccc4c(N)n[nH]c4c3)nc(N)n2)C1` (centres unmarked) [GSK2286096], the “%Inh” value was 0%.
Take `O=C(Nc1ccccc1F)NC1CCN(c2ccnc(Nc3ccc(F)cc3)n2)C1` (centres unmarked) [GSK1379722]: the “%Inh” value was found to be 0%.
Still for that read-out and setting: under `CS(=O)(=O)CCNCc1nc(-c2ccc3ncnc(Nc4ccc(OCc5cccc(F)c5)c(Cl)c4)c3c2)cs1.Cl` [GW583340] stands 0%; under `CCc1nc(-c2cccc(N(C)S(=O)(=O)c3ccccc3)c2)c(-c2ccnc(Nc3ccc(N4CCN(C(C)=O)CC4)nc3)n2)s1` [GSK1645895], 28%; under `Fc1ccc(Nc2nccc(-c3c(-c4ccc(Cl)cc4)nn4ncccc34)n2)cc1F` [GW829058], 0%.
Turning to `Cc1ccc(O)cc1Nc1cc(C(F)(F)F)nc2ccc(-c3ccncc3)cc12` [GW630823], the “%Inh” value worked out at 21%.
On the same count and under the same terms, under `COc1ccc(Nc2nccc(N3CCC(NC(=O)c4cccc(NC(C)=O)c4)C3)n2)cc1` (centres unmarked) [GSK1379732] stands 0%; under `Cn1ccc2ncnc(Nc3ccc(Oc4cccc(Cl)c4)c(Cl)c3)c21`, 45%; under `CSc1ccc(NC2=C(c3ccccc3Cl)C(=O)NC2=O)cc1` [SB-342411], 0%.
The same measure, in the same setting: as for `CNc1nccc(-c2c(-c3ccc(F)cc3)ncn2C2CCN(C)CC2)n1` [SB-222903], the figure is 34%; as for `CSc1nn2c(=O)cc(N3CCOCC3)nc2n1Cc1cccc(Cl)c1Cl` [GSK2347225], 0%; as for `CN1CCC(n2cnc(-c3ccc(F)cc3)c2-c2ccnc(NC3CCNCC3)n2)CC1` [SB-229482], 44%.
Same read-out and setting: as for `O=C(c1ccc(-c2cc(-c3c[nH]nc3-c3ccccn3)ccn2)cc1)N1CCCC1` [GW792479], the figure is 74%; as for `Nc1n[nH]c2nnc(-c3ccccc3)cc12` [SB-517389], 11%.
Regarding `O=C(Nc1ccccc1)Nc1ccc(Oc2ccc3nccn3n2)cc1`, the “%Inh” value turned out to be 66%.
Same read-out and setting: under `O=c1cc(N2CCOCC2)nc2n(Cc3cccc(Cl)c3)ccn12` [GSK2296823] stands 0%.
Same read-out and setting: as for `Clc1ccc(-c2cc(-c3c[nH]nc3-c3ccccn3)ccn2)cc1` [GW681251], the figure is 0%.
In the case of `NC(=O)c1sc(-n2cnc3ccccc32)cc1OCc1ccccc1F` [GSK1024306], the “%Inh” value is reported as 0%.
On the same count and under the same terms, as for `Nc1nc(-c2ccccn2)c(-c2ccnc3ccccc23)s1` [GW548057], the figure is 28%; as for `CS(=O)(=O)CCNCc1ccc(-c2ccc3ncnc(Nc4ccc(OCc5ccccc5)c(Cl)c4)c3c2)o1.Cl` [GW574783], 0%; as for `CCCc1ccc(S(=O)(=O)NC2CCN(c3ccnc(Nc4ccc(OC)cc4)n3)C2)cc1` (centres unmarked) [GSK1379737], 0%.
Still for that read-out and setting: as for `Nc1nc(-c2cccnc2)c(-c2ccnc3ccccc23)s1` [GW684083], the figure is 0%; as for `COc1ccc(-c2oc3ncnc(N)c3c2-c2ccc(OC)cc2)cc1` [SB-589132], 21%; as for `COc1cc2c(Nc3cccc(NC(=O)c4ccccc4)c3)ncnc2cc1OCCCN1CCOCC1` [GSK223810], 41%.
The same measure, in the same setting: under `CN1c2ccc(-c3ccc(C(=O)NCCO)cc3)cc2-c2[nH]ncc2S1(=O)=O` stands 33%; under `CC(C)N1CCC(n2cnc(-c3ccc(F)cc3)c2-c2ccnc(N)n2)CC1` [SB-223132], 50%.
As to `CC(=O)Nc1n[nH]c2ncc(-c3ccccc3)cc12` [SB-548492], the “%Inh” value was found to be 49%.
Same read-out and setting: as for `Cl.c1ccc(Cn2ccc3cc(Nc4ncnc5ccccc45)ccc32)cc1` [GW275568], the figure is 0%.
For `CNc1nccc(-c2c(-c3ccc(F)cc3)ncn2CCCN2CCOCC2)n1` [SB-222516], the “%Inh” value was 23%.
In the case of `C[C@@H]1CCN(C(=O)CO)C[C@@H]1N(C)c1ncnc2[nH]ccc12`, the “%Inh” value is reported as 35%.
The same measure, in the same setting: as for `Cn1cc(-c2ccc3c(c2)CCN3C(=O)Cc2cccc(C(F)(F)F)c2)c2c(N)ncnc21` [GSK2606414], the figure is 0%.
Still for that read-out and setting: under `FC(F)(F)c1ccc(-c2cc(-c3c[nH]nc3-c3ccccn3)ccn2)cc1` [GW599550] stands 17%.
